Source: PubChem (National Center for Advancing Translational Sciences (NCATS))
SARS PLpro yeast – blocks SARS-CoV papain-like protease in a yeast assay; S. cerevisiae expressing SARS-CoV PLpro, growth rescue; actives 0.19% (n = 330,000); Potency, µM (series often up to 32.9 µM), for the others: top-dose activity, positive = growth rescue, actives largely listed as activators; also: potency is read from the fitted curve at half-maximal effect; 0% is about no effect; nearly all actives have a fitted effect of over 55% in size
Cycloheximide cs – affects cycloheximide protein synthesis inhibition readout, counter-screen. cell reporter, cycloheximide protein synthesis inhibition counterscreen. max response, %. actives 12% (n = 300,000); in the data active = max response mostly above about 13%, no sharp cut-off; inactive = mostly below about 14%; also: read at 38.3 µM for the half of the compounds with a filed dose; 0% is about no effect
Shiga inhibitor – inhibitors of Shiga toxin in Vero cells. Vero cells, Shiga toxin protein synthesis inhibition reporter. AID 2315. actives 9.2% (n = 290,000). inhibition, % at 38.7 µM; in the data active = inhibition mostly above about 28%, no sharp cut-off; inactive = mostly below about 43%; also: 0% is about no effect
NS1 function inh – blocks influenza NS1 protein function; AID 2326; Potency, µM (top dose mostly 46.1 µM), without a hit: at the highest dose activity, positive = more growth; actives 0.4% (n = 270,000); also: potency is read from the fitted curve at half-maximal effect; actives are rising curves; nearly all actives have a fitted effect of over 50% in size
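OD600 was taken as the measure of yeast growth restored by compound in an NS1-expressing S. cerevisiae strain. Cells had been washed out of glucose medium and diluted 1:100 into galactose -URA medium, pH 6.0.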
* marks the source's active call; other numbers are inactive results; i = inactive; ? = inconclusive; · = no result given; + = active, no number. A selection: hits, their analogues and other compounds. The true share with any hit is near 12%. Unless noted, calls follow the shape of the full dose curve.

SMILES	SARS PLpro yeast	Cycloheximide cs	Shiga inhibitor	NS1 function inh
COc1ccccc1OCC(=O)N/N=C/C=C/c1ccc([N+](=O)[O-])o1	-38.6%	19.1*	13.0	-49.2%
O=C(NCc1ccco1)c1cccs1	2.6%	7.0	-23.0	-4.7%
CCOc1ccc(CCNC(=O)COC(=O)c2ccc(C)s2)cc1OCC	-6.1%	11.6	43.6	6.6%
CC(=O)c1cccc(NC(=O)c2cc(C(C)C)on2)c1	-3.9%	40.0*	83.6*	-56.7%
O=C(c1cccc(COc2ccc(Cl)cc2Cl)c1)N1CCN(c2ccccn2)CC1	·	91.9*	+	-110.4%
C=CCn1c(O)c(C(C)=NCCN2CCCCC2)c(=O)[nH]c1=O	3.0%	-2.8	-15.7	-4.1%
COc1ccc(O)c(C(=O)c2cc(C#N)c(=O)n(-c3c(C)n(C)n(-c4ccccc4)c3=O)c2)c1	0.6%	22.4*	-6.3	9.5%
O=S(=O)(c1cnc(Cl)c(Br)c1)N1CCCCCC1	24.1%	-2.7	-4.0	6.9%
COc1ccc(NC(=O)CSc2ccccn2)c([N+](=O)[O-])c1	4.6%	36.8*	101.9*	-1.5%
Oc1ccccc1CNc1cccc2cccnc12	-1.2%	45.4*	61.7*	8.5%
CS(=O)(=O)n1nc(OC(=O)c2cccc3ccccc23)cc1N	-6.7%	63.1*	72.1*	4.5%
CC12CCC(C(=O)N(CC(O)CN3CCCCC3)C1=O)C2(C)C (stereo not drawn)	20.7%	-3.9	-0.6	7.3%
O=C(NCCC(=O)N1CCCCC1)c1ccc(Br)cc1	·	56.1*	87.8*	0.3%
Cc1csc(NC(=O)CCCC(=O)c2ccccc2)n1	-1.8%	22.0*	50.0*	-7.9%
CC(C)c1ccc(/C=C/C(=O)N2CCOCC2)cc1	-5.5%	43.0*	28.5*	-3.7%
Cc1ccc(C)c(N(C(=O)c2csnn2)C(C(=O)NC2CCCC2)c2cccnc2)c1 (stereo not drawn)	5.2%	-6.7	-3.0	4.6%
CCOc1ccc(N(CC(=O)NCC(C)C)S(C)(=O)=O)cc1	15.5%	-2.4	2.1	4.3%
CCc1nnc(NC(=O)CSc2ccc(-c3cccs3)nn2)s1	-0.3%	8.7	14.4	·
COc1ccc(/C=C2/C(=O)N(Cc3ccccc3)N=C2C)cc1	4.5%	1.8	-4.2	1.2%
CCN(C(=O)CSc1nc2ccc([N+](=O)[O-])cc2s1)C1CCS(=O)(=O)C1 (stereo not drawn)	1.0%	13.4*	-2.9	·
CC(=O)Nc1sc2c(c1C#N)CCC(C)C2 (stereo not drawn)	-1.7%	17.4	37.8*	-4.7%
O=C(CSc1n[nH]c(=O)[nH]c1=O)N/N=C/c1ccccc1	16.0%	-3.6	-4.1	5.1%
O=c1c2ccccc2nc(SCc2nc3ccccc3s2)n1Cc1ccco1	-6.2%	2.7	-2.0	-4.9%
Cc1cccc(NC(=O)CN(c2ccc(C(C)C)cc2)S(=O)(=O)c2c(C)nn(C)c2C)n1	0.6%	-4.5	-12.5	0.0%
CN1CCC(=O)N([C@H](CSc2ccc(Br)cc2)c2ccccc2)CC1	-4.6%	25.0*	63.5*	13.1%
SMILES	SARS PLpro yeast	Cycloheximide cs	Shiga inhibitor	NS1 function inh
C/C(=N\NC(=O)CSc1nc2ccccc2o1)c1ccc(O)cc1	-1.7%	44.7*	113.8*	·
CN1c2ccccc2C(=O)C(=C2SCCCS2)S1(=O)=O	-2.4%	24.9*	32.5	-7.4%
COC(=O)N/N=C/c1cc(C)n(-c2ccc(F)cc2)c1C	0.5%	37.3*	88.2*	·
Cn1c(=O)c2c(nc(C(=N)SCC(=O)O)n2C)n(C)c1=O	·	·	·	7.94µM*
O=S(=O)(NCCc1ccncc1)c1ccc(F)cc1	1.8%	-2.2	-1.5	-1.3%
COc1cccc(NC(=O)CN2C(=O)CSc3nc(C)cc(C)c32)c1	1.9%	-0.5	-1.1	1.3%
O=C(Nc1cccc(S(=O)(=O)NC2=NCCCCC2)c1)c1cc(-c2ccccc2)nc2ccccc12	-5.9%	-2.9	-8.5	14.9%
O=C(/C=C/c1ccc(Br)cc1)NC(=S)N1CCOCC1	1.0%	53.5*	67.2*	-1.0%
Cn1cnnc1SCCC(=O)Nc1ccc(Cl)cc1	-6.4%	1.0	12.1	6.9%
O=C(NNC(=S)NC1CCCCC1)c1ccc(Cl)s1	1.8%	21.0*	38.9	3.0%
CC(C)(C)Nc1ncnc2c1cnn2-c1ccccc1	-11.5%	56.8*	95.6*	-128.8%
Cc1cc(C(=O)Nc2ccccn2)no1	1.2%	23.5*	43.8*	-2.5%
CO/N=C(\c1ccccc1)c1cccnc1	-6.3%	-3.2	-7.6	5.8%
CN1CCN(S(=O)(=O)c2ccc(NC(=S)NC(=O)c3ccc(Cl)cc3)cc2)CC1	-19.8%	23.2*	52.4	10.6%
COc1ccc2[nH]c(=O)c(CN(C(=O)C(C)C)c3ccccc3OC)cc2c1	4.0%	-0.2	·	8.3%
O=C(c1ccc(O)cc1)c1ccc(Cl)cc1	-4.4%	21.4*	35.8	-88.1%
O=C(CN1C(=O)NC2(CCCc3ccccc32)C1=O)N1CCCCC1 (stereo not drawn)	0.3%	·	·	·
O=C(NC(=S)Nc1ncccn1)c1ccc(F)cc1	0.5%	48.6*	69.9*	3.9%
CCOc1ccc(-c2noc(-c3cccnc3)n2)cc1OC	0.5%	15.0*	27.1	-8.7%
COC(=O)[C@@H](Cc1c[nH]c2ccccc12)NC(=O)c1ccc2c(c1)OCO2	-2.2%	10.0	28.2	-8.7%
Nc1nc2ccc(N3CCOCC3)cc2s1	-1.3%	33.6*	32.2*	-2.0%
O=C(c1cc(-c2ccc(Cl)c(Cl)c2)on1)N1CCOCC1	-1.7%	17.0*	45.4*	8.1%
COc1ccc(N/N=C/c2c(C(=O)O)ccc3ccccc23)cc1	4.1%	22.1*	27.2*	-86.6%
Cc1c(C)c2ccc(OCC(=O)Nc3cccnc3)cc2oc1=O	0.4%	15.6	7.3	11.4%
CCS(=O)(=O)N1Cc2ccccc2CC1C(=O)Nc1nc2c(C)cccc2s1 (stereo not drawn)	-34.4%	27.4*	60.5*	1.9%
SMILES	SARS PLpro yeast	Cycloheximide cs	Shiga inhibitor	NS1 function inh
COc1cc(/C=N/NC(=O)CN(CCc2ccccc2)S(=O)(=O)c2ccc(NC(C)=O)cc2)cc(OC)c1OC	-1.3%	-1.4	-8.1	26.3%
CCc1ccc(NC(=O)c2noc3c2CCC3)cc1	-7.1%	24.7*	27.6	-6.0%
O=S(=O)(/N=C(/Nc1ccccc1)c1ccccc1O)c1ccccc1	0.5%	5.1	23.9	-3.9%
Cc1cc2c(s1)c1cnn(Cc3cc(C(F)(F)F)cc(Cl)c3F)c(=O)c1n2C	·	3.8	14.8	·
Cc1cc2ncc(-c3cccc(Cl)c3)cn2n1	2.8%	47.6*	75.5*	·
Nc1ccc(C(=O)N/N=C\c2cc(N=Nc3cccc4ccccc34)ccc2O)cc1	-2.9%	17.9*	30.2	6.7%
Cc1cc(C(=O)Nc2ccc(Cl)c(S(=O)(=O)N3CCOCC3)c2)c2ccccc2n1	1.6%	·	·	·
COC(=O)c1cnn(C(=O)c2cc(OC)ccc2Br)c1N	1.9%	-1.0	13.9	-24.0%
Cc1ccc(NC(=O)CCNC(=O)c2ccc(Cl)cc2)nc1	1.1%	40.9*	73.6*	-6.0%
CCCCCCOC(=O)C1(O)CC2OC1(C)n1c3ccccc3c3c4c(c5c6ccccc6n2c5c31)C(=O)NC4 (stereo not drawn)	·	11.3	i	·
Cc1ccc(S(=O)(=O)N(C)CCCC(=O)NC(C)(C)C)cc1	-1.7%	-2.4	-5.5	-3.4%
CSc1ccccc1C(=O)NCCSC(C)(C)C	2.7%	6.5	12.1	3.5%
Cc1ccc(NC(=O)C2CCCN(C(=O)c3ccc(Cl)cc3)C2)cc1C (stereo not drawn)	-12.3%	40.1*	72.4*	·
